Measured values from PubChem BioAssay AID504937 (National Center for Advancing Translational Sciences (NCATS), 2011).
Out of some 340,000 compounds screened, about 20 (0.006%) were called active. The call rests on the fitted dose curve; in most records, active means well fitted inhibition curve with a large enough effect; inconclusive means small, poorly fitted or top-dose-only effect; inactive means no such curve, though single readings can be large or run the other way. Only a selection was taken, and actives are over-represented in it overall.

Target: Sphingomyelin phosphodiesterase (Homo sapiens) (UniProt P17405)
Sequence (P17405 47-631 limits assumed): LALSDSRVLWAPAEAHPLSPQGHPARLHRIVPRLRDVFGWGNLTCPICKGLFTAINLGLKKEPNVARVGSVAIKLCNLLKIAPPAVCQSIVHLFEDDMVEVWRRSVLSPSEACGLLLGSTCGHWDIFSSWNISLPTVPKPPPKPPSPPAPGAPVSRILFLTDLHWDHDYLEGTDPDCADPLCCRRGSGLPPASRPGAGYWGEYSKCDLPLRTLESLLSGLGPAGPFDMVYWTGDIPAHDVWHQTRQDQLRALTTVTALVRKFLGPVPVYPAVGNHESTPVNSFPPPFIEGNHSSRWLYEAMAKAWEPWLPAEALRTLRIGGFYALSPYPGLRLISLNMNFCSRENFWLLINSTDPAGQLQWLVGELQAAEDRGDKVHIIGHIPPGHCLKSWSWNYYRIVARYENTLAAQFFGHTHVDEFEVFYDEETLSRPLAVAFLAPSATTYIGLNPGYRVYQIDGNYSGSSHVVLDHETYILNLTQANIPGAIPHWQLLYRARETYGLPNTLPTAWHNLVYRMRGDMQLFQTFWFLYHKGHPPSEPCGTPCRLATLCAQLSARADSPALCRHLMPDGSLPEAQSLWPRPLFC
Assay: Inhibitors of Secretory Acid Sphingomyelinase (S-ASM): qHTS
Conditions: placental ASM, HMU-PC fluorogenic substrate, 60 min; series mostly up to 57.5 µM; activity change, negative = inhibition: at the top concentration
Source text: Atherosclerosis is the underlying process for cardiovascular disease and thus is a major contributor to disease burden in the population. […] Thus, selective small molecule inhibitors of S-ASM should block LDL modification and reduce aortic LDL retention and may serve as new agents for the treatment of atherosclerosis. In a collaboration between National Heart, Lung, and Blood Institute and the NCGC a high-throughput amenable screen was developed to identify potent and selective small molecule inhibitors of S-ASM. This enzymatic, fluorescent screen uses an ASM enzyme preparation derived from human placenta and was tested against the NIH Molecular Libraries Small Molecule Repository (MLSMR). NIH Chemical Genomics Center [NCGC] NIH Molecular Libraries Probe Centers Network [MLPCN] MLPCN Grant: MH093173-01 Assay Submitter (PI): Alan Remaley, National Heart, Lung, and Blood Institute and Wei Zhen, NIH Chemical Genomics Center
Two microliters of ASM enzyme (1:150 dilution from stock) are dispensed in 1536-well plate. 23 nL of compound and control are pinned into assay plate using the Kalypsys pintool. The plates are then incubated for 10 minutes at ambient room temperature. Then, 2 uL of the flurogenic substrate, HMU-PC0, (9 uM final) are added to the plate. An incubation for 60 minutes takes place at 37 masculineC. After that, 4 uL of stop solution is added to raise the pH to 10 to end the kinetic reaction. Plate is read on ViewLux, with detection set at Ex = 386 (10) nm and Em = 447 (10) nm.

Activity change, negative = inhibition, inactive:
COc1ccc(CN2CCC(n3nccc3NC(=O)CCCc3ccccc3)CC2)cc1C -0.972%
O=C(CCN1C(=O)[C@@H]2Cc3ccccc3CN2C1=O)NCc1ccccc1 2.58%
Cc1cc(C)cc(NC(=O)N(C)Cc2ccccc2)c1 -5.09%
COc1cccc(CNC(=O)CCN2C(=S)NC(C)(C)CC2C)c1 (configuration not stated) -1.55%
CSc1nc(C)nc(C2CC2)c1C#N 3.92%
COc1cccc(C(=O)CC(=O)C(=O)Nc2ccc([N+](=O)[O-])cc2C)c1 -7.33%
CN(C(=O)c1cccc(NC(=O)Cc2ccc(NC(=O)C3CCN(C(=O)C4CCCCC4)CC3)cc2)c1)C1CCC1 -0.203%
Cc1cc(C)nc(SC2CCCCC2NS(=O)(=O)c2ccc(Cl)cc2)n1 (configuration not stated) -1.81%
Cc1nn(Cc2ccc(C(=O)N3N=C(C(F)F)CC3(O)C(F)F)cc2)c(C)c1[N+](=O)[O-] (configuration not stated) -1.95%
CC(C)Cn1cnc2c1c(=O)n(CC(=O)NN)c(=O)n2Cc1ccccc1 -3.33%
COC(=O)C1=CN(c2ccc(F)c(F)c2)C=C(C(=O)OC)C1c1ccc([N+](=O)[O-])cc1 -6.6%
O=[N+]([O-])c1ccc(S(=O)(=O)Nc2cccc(-c3ccc(N4CCCC4)nn3)c2)cc1 -3.91%
CCN(CC)S(=O)(=O)c1ccc(N2CC(C(=O)NCc3cccnc3)CC2=O)cc1 (configuration not stated) 2.74%
CCC(=O)Nc1ccc(C(=O)CSc2nnc(CNc3ccc(Cl)cc3)o2)cc1OC -3.49%
O=C(OCc1cc(Cl)ccc1OC(F)F)c1cccnc1 2.08%
Cc1cc(C)c(S(=O)(=O)c2cc(F)ccc2C)c(=O)[nH]1 -1.89%
NS(=O)(=O)c1ccc(NC(=S)NNC(=O)c2cccs2)cc1 1.24%
O=C(NCCCN1CCCC1=O)c1cccc(S(=O)(=O)NCc2ccccc2)c1 -0.664%
CCCCCCNCCn1cnc2c(N)ncnc21 3.85%
COc1ccc(CN(CC(=O)NC2CCCC2)C(=O)CCC(=O)Nc2cc(C)on2)cc1 7.46%
CSCCC(NC(N)=O)C(=O)N(C)CC(=O)Nc1ccc(C)cc1 (configuration not stated) 2.8%
CCOC(=O)c1cc(-c2ccc(F)cc2)n(CC(=O)NCc2ccccn2)c1C -2.49%
COCCN1C(=O)C(=O)/C(=C(/O)c2ccc(S(=O)(=O)N3CCCCC3)cc2)C1c1ccc(OC)c(OC)c1 (configuration not stated) -3.13%
O=C(CSc1nc2[nH]c(=O)[nH]c(=O)c2s1)Nc1cccc(F)c1 -2.4%
Cc1ccc(S(=O)(=O)N2CCC(C(=O)OCC(=O)N3CC(=O)Nc4ccccc43)CC2)cc1 2.96%
CCc1noc(C)c1C(=O)N1CCCC(N2CCN(c3ccc(F)cc3)CC2)C1 (configuration not stated) 0.409%
CCC(C)N1C(=O)S/C(=C/c2ccc(Sc3nc4ccccc4[nH]3)o2)C1=O (configuration not stated) 1.34%
COC(=O)c1ccc(Nc2ncnc3sccc23)cc1 1.35%
COC(=O)C1=C(C(=O)OC)C2(OC1c1ccc(Br)cc1)C(=O)c1ccccc1C2=O (configuration not stated) -0.0969%
CCC1=NN(C(=O)Cc2ccc([N+](=O)[O-])cc2)C(O)(c2ccc(Br)cc2)C1 (configuration not stated) -4.46%
COc1cc(OC)cc(C(=O)NCCSCc2ccc(Cl)cc2)c1 0.434%
CN(c1ccc2nc3ccccc3c(=O)n2n1)C1CCCCC1 2.94%
COc1ccccc1N1CCC(N2CCN(CC(C)(C)C)C(CCO)C2)CC1 (configuration not stated) 3.32%
O=C1COc2c1ccc(O)c2O 3.65%
CC/C(Cc1ccccc1)=N/NC(=O)CCn1nnc2ccccc21 -1.28%
COc1ccc(NC(=S)N2N=CCC2c2ccccc2)cc1 (configuration not stated) -2.8%
COc1ccc(N2C(=O)CCC(C(=O)N(C)C3CCCCC3)C2c2ccc(OC)c(OC)c2)cc1 (configuration not stated) 2.46%
CC(C)[C@H](NC(=O)Nc1ccc(S(N)(=O)=O)cc1)C(=O)O 2.71%
COc1ccc(CNC(=O)CN(C(=O)c2csnn2)c2cnc3ccccc3c2)cc1 21.4%
CC(=O)OCC1(O)CC23CCC4c5ccoc5CCC4(C)C2CCC1C3 (configuration not stated) -4.39%
CCN(C[C@H]1N[C@@](Cc2ccccc2)(C(=O)OC)[C@H]2C(=O)N(Cc3ccccc3)C(=O)[C@@H]12)C(=O)c1ccc(C)cc1 -2%
CC(C(=O)NC1CCCC1)N(c1ccc(Oc2ccccc2)cc1)S(C)(=O)=O (configuration not stated) 4.2%
Cc1c(Cl)cccc1NC(=O)Nc1ccc(C(=O)N2CCCC2)cc1 -1.21%
CC(=O)OCC(=O)C1(O)CCC2C3CC(C)C4=CC(=O)CCC4(C)C3C(O)CC21C (configuration not stated) 3.04%
Cc1cccc(NC(=S)NCCc2ccc(F)cc2)c1C 0.269%
Cn1cc(C2OC(=O)c3ccccc32)c2ccccc21 (configuration not stated) 3.97%
O=C(Cn1cc(/C=N/NC(=O)c2cccc(C(F)(F)F)c2)c2ccccc21)Nc1ccc(F)cc1 2.03%
Cc1cc(NC(=O)CSc2nc(=O)cc(N)n2-c2ccc(F)cc2)no1 3.93%
COc1ccc(SCCN2CCN(CC(C)C)CCC2=O)cc1 -3.87%
O=C(Nc1cccc(S(=O)(=O)NC2=NCCC2)c1)C1CCCCC1 4.29%
Cc1c(NC(=O)CN(C)CC(=O)Nc2ccc(F)c(F)c2F)c(=O)n(-c2ccccc2)n1C 0.31%
Cc1cccc(OC(C)C(=O)N2CCc3ccccc3C2)c1 (configuration not stated) 4.94%
CC(=O)c1cccc(NC(=O)C2CCCN(S(=O)(=O)c3cccc4nonc34)C2)c1 (configuration not stated) 5.69%
Cc1[nH]c2ccccc2c1SCC(=O)Nc1nccs1 -2.52%
COc1ccccc1C(=O)C(O)c1ccccc1OC (configuration not stated) 2.43%
CC(=O)N1CCc2ccc(N)cc21 3.14%
CN(C)CCCNC(=O)c1cc(C(=O)Cc2ccc(Cl)cc2)c[nH]1 -1.05%
O=S1(=O)CCN2C(=N1)SC1=C2CCN(Cc2ccccc2)C1 1.51%
Cc1cc(OCC(=O)N(C)c2c(N)n(Cc3ccccc3)c(=O)[nH]c2=O)c(C(C)C)cc1Cl 4.87%
CCc1ccc(NC(=O)C(=O)N/N=C(\C)CC(=O)NCCOC)cc1 2.25%
COc1ccc(C(=O)NC(=S)N2CCNC(=O)C2CC(=O)OC(C)C)cc1 (configuration not stated) 2.82%
Cc1ccsc1/C=N/NC(=O)Cc1cc(=O)[nH][nH]1 0.0426%
O=C(NNS(=O)(=O)c1ccc(F)cc1)C1CCCCC1 -0.201%
COCCNC(=O)CSc1nc2sccc2c(=O)n1-c1ccccc1 7.71%
O=C(NCc1cccs1)C(=O)NCC1OCCCN1S(=O)(=O)c1ccc(F)cc1 (configuration not stated) 3.48%
Cn1c(=O)n(C)c(=O)n(CC(=O)N2CCCCC2)c1=O -0.0512%
CCOC(=O)C(CC)Sc1ncnc2c1nnn2-c1ccc(F)cc1 (configuration not stated) 1.72%
